Screen size: about 2,300 compounds; about 790 (34%) were called active. How the calls were made is not given here. The list shows a part of the results. Results with a measured potency or affinity are listed apart.

Outcome data for 78 molecules are collected here from PubChem BioAssay AID489025 (Southern Research Specialized Biocontainment Screening …, 2010).

The assay can be described thus: THP-1 cell cytotoxicity, dose response, cytotoxicity control for non-replicating M. tuberculosis project (AID 489025). Particulars: THP-1 cell viability; series mostly up to 40 µM.
Regarding `CCCc1cc(C(=O)Nc2ccccc2SC)no1`, the result was inactive. The value for `c1ccc(-c2noc(CC3CCCCC3)n2)nc1` was “inactive”. With `CCOC(=O)c1c(C)nc2cc(C)ccn12` the entry was “inactive”. With `Cc1c(-c2ccc(Br)cc2)nc2ccccn12` the entry was “inactive”. With `CCCCCC1CC(CC(=O)NC(=S)Nc2ccc([N+](=O)[O-])cc2)C(=O)O1` (stereo not drawn), the molecule was called inactive. With `O=C(N/N=C/c1ccc[nH]1)c1ccc(Cl)cc1` the entry was “inactive”; with `Cc1ccc(-c2nnc(NC3CCCC3)s2)cc1`, “inactive”. For the molecule `CCOC(=O)COc1cc(N)c(Cl)cc1Cl`, the molecule was classed as inactive.

In the case of `CCCCc1ccc(NS(=O)(=O)c2c(C)n(C)c(=O)n(C)c2=O)cc1`, the result was inactive. The value for `CN1CCN(/N=C/c2ccc(-c3ccc([N+](=O)[O-])cc3Cl)o2)CC1` was “inactive”; that for `c1ccc(-c2nnc(SCc3cn4ccsc4n3)o2)cc1` was “inactive”. Consider `COC(=O)[C@@H](NC(=O)c1cc(COc2cncc(Cl)c2)on1)c1ccccc1`, for which the result was inactive. Turning to `CCCCCCOc1ccc(C(=O)O)cc1C#N`, the molecule was called inactive. The value for `CCOC(=O)C1CCN(c2nc3cc(OC)ccc3cc2C#N)CC1` was “inactive”; that for `N#CC(C(=O)NCc1ccco1)c1nc2ccccc2nc1N1CCOCC1` (stereo not drawn) was “inactive”; that for `Cc1ccc(C)c(NC(=O)COC(=O)c2cc3ccccc3oc2=O)c1` was “inactive”.

For the molecule `CC(NC(=O)COc1ccc(-c2ccccc2)cc1)C1CCCO1` (stereo not drawn), the molecule was classed as inactive. As to `CC(C)OC(=O)COc1ccc(-c2ccccc2)cc1`, the molecule was called inactive. For `COC(=O)c1ccc(CSc2nnc(-c3ccncc3)o2)o1`, the result was inactive.

In the case of `COCCCn1c(=NC(=O)c2ccccc2)c(C#N)cc2c(=O)n3cccc(C)c3nc21`, the molecule was called inactive. The value for `O=C(COC(=O)c1ccccn1)Nc1cccc(Cl)c1Cl` was “inactive”; that for `O=C(Nc1ccn(Cc2ccccc2)n1)c1ccc(F)cc1` was “inactive”. With `CN(CCCCOc1ccc(F)cc1)Cc1ccccc1` the entry was “inactive”; with `C=CCN=C1SC(CC)C(=O)N1S(=O)(=O)c1ccc(C)cc1` (stereo not drawn), “inactive”; with `Cc1ccc(Sc2ccc(/C=C3/C(=O)NN(c4ccccc4)C3=O)o2)cc1`, “inactive”.

On to `Cc1ccc(N=Nc2c(C)[nH]n(C(N)=S)c2=O)cc1C`, for which the result was inactive. The value for `O=[N+]([O-])c1ccccc1C1Nc2cccc3cccc(c23)N1` was “inactive”. With `CCOc1ccc(NCC(=O)c2ccc(C)cc2)cc1` the entry was “inactive”. With `NC(N)=N/N=C/c1cccc([N+](=O)[O-])c1O` the entry was “inactive”; with `Cc1cc(/C=N\NC(=O)c2cccs2)c(C)n1-c1ccc2ncccc2c1`, “inactive”; with `Cc1cccc(Cc2cnc(NC(=O)C3=NCCN3)s2)c1`, “inactive”.

In the case of `COc1cc(/C=C2/C(=O)NN(c3ccc(Cl)cc3)C2=O)ccc1OC(=O)c1ccco1`, the outcome was inactive.

Consider `O=C(CCC1CCCCC1)NCc1ccc(F)cc1`, for which the result was inactive. With `COC(=O)C1CC(=O)N(c2ccc(OCc3ccccc3Cl)cc2)C1` (stereo not drawn) the entry was “inactive”; with `Cc1nnc(N/N=C/c2ccc(-c3ccccc3F)o2)n1N`, “inactive”; with `CN1C(c2ccccc2)CC(=NO)CC1c1ccccc1` (stereo not drawn), “inactive”. With `O=C(COC(=O)Cc1ccc(Br)cc1)Nc1ccc(N2CCOCC2)cc1` the entry was “inactive”; with `CC(CN1CCOCC1)OC(=O)c1ccc2c(c1)OCCO2` (stereo not drawn), “inactive”; with `Cc1[nH]n2c(=O)c3c(nc2c1-c1ccccc1)CCCC3`, “inactive”. The value for `N/C(=N\OC(=O)CC1CCCCC1)c1ccncc1` was “inactive”; that for `CCOC(=O)CN(C#N)c1nc(N(C)C)nc(N(C)C)n1` was “inactive”; that for `O=C(N/N=C/c1coc2ccccc2c1=O)c1ccc(Cl)cc1` was “inactive”. Take `O=C(N/N=C/c1ccc[nH]1)c1ccc2c(c1)OCO2`: the outcome was inactive. Regarding `CCOc1ccc(/C=N/OCC(=O)Nc2ccc3c(c2)OCO3)cc1`, the result was inactive. With `O=C(COc1ccc(F)cc1)Nc1ccc2c(c1)OCCO2` the entry was “inactive”; with `O=C(NCCc1c[nH]c2ccccc12)c1cc2ccccc2oc1=O`, “inactive”. With `Cc1nnc(SCCC(=O)Nc2ccc(Cl)cc2)o1` the entry was “inactive”; with `O=C(Nc1ncc2c(n1)-c1ccccc1OC2)c1ccc(F)cc1`, “inactive”. With `O=C(Cc1ccccc1)Nc1ccc(C(=O)NCC2COc3ccccc3O2)cc1` (stereo not drawn) the entry was “inactive”. `O=C(COC(=O)CCc1c[nH]c2ccccc12)NCc1ccc2c(c1)OCO2`: the result was inactive.

Consider `N#Cc1ccc(COC(=O)CCc2c[nH]c3ccccc23)cc1`, for which the molecule was classed as inactive. The value for `COc1ccc(OC(=O)CCc2c[nH]c3ccccc23)cc1` was “inactive”; that for `O=C(COC(=O)CCc1c[nH]c2ccccc12)NCc1ccc(Cl)cc1` was “inactive”; that for `Cc1cc(C)c2sc(NC(=O)C3=COCCO3)nc2c1` was “inactive”. As to `O=c1cc(-c2ccncc2)oc2c1ccc1ccccc12`, the outcome was inactive. With `Cc1ccc(N/N=C2\CS(=O)(=O)N(C)c3ccsc32)cc1` the entry was “inactive”; with `CCCCOC(=O)C1CCCC(C(=O)OCCCC)N1` (stereo not drawn), “inactive”.

As for `CCN1CCC(=NNC(=O)c2ccco2)CC1`, the molecule was called inactive. With `CCOC(=O)c1ccc(N=CC2=C(O)CC(C)(C)CC2=O)cc1` the entry was “inactive”. Consider `CCCn1nnnc1NC(=O)c1cc(Cl)ccc1Cl`, for which the molecule was called inactive.

On to `CCCn1nnnc1NC(=O)COc1ccc(Br)cc1`, for which the call was inactive.

With `CCOC(=O)C(C)Oc1cc(Cl)c(C=O)cc1OC` (stereo not drawn), the call was inactive.

Regarding `Cc1ccc(N=Nc2c(C)[nH]n(C(N)=S)c2=O)cc1`, the outcome was inactive. The value for `CSc1ccc(N=Nc2c(C)[nH]n(C)c2=O)cc1` was “inactive”; that for `CCc1cc2c(=O)n(C(C)C(=O)OC3CCCCC3)cnc2s1` (stereo not drawn) was “inactive”; that for `CC1CCCN(CCCOc2ccc([N+](=O)[O-])cc2)C1` (stereo not drawn) was “inactive”.

Consider `CC(C)(C)C(=O)COc1ccccc1[N+](=O)[O-]`, for which the result was inactive.

On to `COc1ccccc1OCCNC(=O)c1cc([N+](=O)[O-])cc([N+](=O)[O-])c1`, for which the outcome was inactive. With `Cc1cccc(NC(=O)CCSc2nnc(Cc3ccccc3)o2)c1` the entry was “inactive”; with `CCN1C(=O)CC(N2CCC(c3nc4ccccc4[nH]3)CC2)C1=O` (stereo not drawn), “inactive”; with `CCOC(=O)C(=CNNc1cccc(Cl)c1)C(=O)OCC`, “inactive”. With `Cc1ccc2[nH]c3c(c2c1)CCCC3NCCO` (stereo not drawn) the entry was “inactive”; with `Cc1ccc2c(c1)c1c3n2CCN=C3CCC1`, “inactive”.

Regarding `COc1ccc(C2(O)CCN(CCCCOc3ccccc3)CC2)cc1`, the result was inactive.

For the molecule `OCC1(CCOc2ccccc2)CCN(Cc2cc(Cl)ccc2O)CC1`, the molecule was called inactive. Take `COc1cc(NCCC(=O)c2cccs2)c(OC)cc1Cl`: the molecule was called inactive. With `Cc1cc(=O)n2cccc(O)c2n1` the entry was “inactive”; with `CC(C)(C)c1ccc(NC(=O)COc2ccc(-n3ccnc3)cc2)cc1`, “inactive”.
